Results: ChEMBL document CHEMBL3988442, “University of Dundee, Small-Polar-MMV Screening Library” (2021)
In all, about 48,000 compounds went through this assay and about 13,000 (27%) showed an effect of 50% or more. Some of the results follow.

Test system: Wolbachia pipientis
Test: Anti-Wolbachia Cell-Based Screen
Assay type: functional
Design: scale not given: in the data most compounds retested in dose-response had high values
Conditions: 5 µM

Row | Structure (SMILES) | Percent Effect [%]
1 | CN1CCCN(C(=O)c2nc3c(s2)CCCN3CC2CC2)CC1 | 15.57
2 | CC(C)N(C)C(=O)C1CSCN1S(=O)(=O)c1cccs1 (stereo unspecified) | 24.99
3 | CCN(C(=O)Cc1ccc(NCc2nccn2C)cc1)c1ccccc1 | -5.228
4 | CCc1nc(C)c([C@H]2CN(C)C[C@@H]2C(=O)Nc2ccc3[nH]ncc3c2)[nH]1 | 2.29
5 | COc1cc(Nc2c(C#N)c(=O)n(C)c(=O)n2C)cc(OC)c1 | 0.2169
6 | CC(C)(C(=O)NCc1ccc(C#N)cc1)n1cc(Br)cn1 | 9.719
7 | CCn1cncc1C1CC(=O)Nc2c1c(C)nn2-c1ccc(C)cc1 (stereo unspecified) | -3.451
8 | CC(C)c1cc(C(=O)N2C[C@@H](C)[C@](O)(C3CC3)C2)[nH]n1 | 9.432
9 | CN(C)c1ncc(-c2cc(C(=O)N3CCCC3)n(CC3CC3)c2)cn1 | 121.7
10 | Cc1noc(C)c1CN1Cc2cnn(C)c2C(COCC2CC2)C1.O=C(O)C(F)(F)F.O=C(O)C(F)(F)F (stereo unspecified) | -11.34
11 | CCCOC(C)C(=O)NCc1cc2n(n1)CCCN(C1CCCCC1)C2 (stereo unspecified) | 111
12 | Cc1c(CN2CCCC2(C)C(=O)NC2CCCC2)cnn1C (stereo unspecified) | 156.7
13 | COc1ccccc1OC1CCN(C(=O)C2CCCN(C)C2)CC1 (stereo unspecified) | -2.238
14 | O=C(c1ccsc1)N1C[C@@H]2C[C@@H](c3nnc(C4CC4)o3)O[C@@H]2C1 | 1.173
15 | COc1cccc(CN2CCc3nc(C(=O)NCC(C)C)sc3CC2)c1.O=C(O)C(F)(F)F | 3.655
16 | CCn1ccnc1CN1CCCC(N(C)CCc2ccccc2)C1 (stereo unspecified) | 3.806
17 | CCc1cc(C(=O)N2CCc3nc4c(C)csc4c(=O)n3CC2)on1 | 101.2
18 | CNc1cc(C)nc(C2CCN(CCO)CC2)n1 | 109.8
19 | COc1ccccc1OCC(=O)NS(=O)(=O)c1cc(F)ccc1F | -8.021
20 | CCc1ncc2c(n1)CN(CC(=O)Nc1ccc(Cl)cn1)CC2 | -11.22
21 | CS(=O)(=O)N1C[C@@H]2CC[C@H](C1)N(C(=O)CCn1cnc3ccccc31)C2 | 6.293
22 | COC(=O)c1ccc(Cl)c(CN(C)Cc2ncnn2C)c1 | -12.36
23 | Cn1ncc2cnn(CC(O)COc3cccc4[nH]ccc34)c2c1=O (stereo unspecified) | 26.41
24 | CC(NC(=O)N(C)C1CC1)c1ccc(Oc2cccnc2)c(F)c1 (stereo unspecified) | 100.6
25 | Cc1cccc(CN2CC[C@H]3O[C@H](C(=O)Nc4cnccn4)CC[C@H]32)n1.O=C(O)C(F)(F)F.O=C(O)C(F)(F)F | 108.3
26 | CCN(CC)CCCNc1nccc(-c2cn(C)nc2C)n1 | -2.773

Row | Structure (SMILES) | Percent Effect [%]
27 | CN(C)C[C@@H]1CN(C(=O)c2cc(-c3ccccc3)n[nH]2)C[C@@H]1CO | 104.8
28 | CN(C)C1(CNC(=O)c2c(O)cc(Cl)cc2Cl)CCOCC1 | 85.78
29 | CC(C)(C#N)C(=O)Nc1nccn1Cc1ccc(Br)cc1 | -2.576
30 | COc1ccc(COCC(O)CN(C)c2ccc(C)cc2C)cc1 (stereo unspecified) | 10.8
31 | CCc1ncc(C(=O)N2CCOCC2c2c(C)n[nH]c2C)s1 (stereo unspecified) | 6.424
32 | Cc1ccc(C(=O)NC2CCN(S(C)(=O)=O)CC2)c(=O)[nH]1 | 87.03
33 | CCCc1n[nH]c(C2CN(C(=O)c3ccco3)CCO2)n1 (stereo unspecified) | -0.9471
34 | Cn1cc(-c2nc(CN3CCN(CCO)CC3)cs2)cn1 | -9.549
35 | Cl.NCc1cc(-c2ccccc2)n2nccc2n1 | 106.1
36 | Cn1cnc(-c2nc(C(=O)NCCN3CCCC3)c3ccccn23)c1 | -11.17
37 | Cc1ncc(CO)c(CN2CCCC2c2nc3c(C)cccc3[nH]2)c1O (stereo unspecified) | 7.788
38 | CCCc1noc(C(C)S(=O)(=O)Cc2nc(C3CC3)no2)n1 (stereo unspecified) | -3.55
39 | Cn1cc(S(=O)(=O)Nc2c(F)cccc2N2CCCC2)cn1 | -10.22
40 | CNC(=O)[C@H]1C[C@@H]2CN(C(=O)c3ccco3)C[C@@H]2N1S(C)(=O)=O | 10.85
41 | CCc1noc(CN(CC)C(=O)c2ccc3ncsc3c2)n1 | -4.547
42 | CCCN1CCc2nc(SCc3ccccc3F)[nH]c(=O)c2C1 | 16.02
43 | COc1ccccc1C(=O)Nc1ccc([C@@H](O)[C@H]2COCC(=O)N2)cc1 | -5.781
44 | N#Cc1cc2c(nc1SCc1cc(O)nc(O)n1)CCCCC2 | 128.9
45 | Cc1ncccc1C(=O)N1CCC2(CCc3ccccc3C(=O)N2)C1 (stereo unspecified) | 98.8
46 | CC(=O)N[C@@H]1CN(C2CCN(c3cccc(C)c3C)CC2)C[C@H]1C(C)C | -7.453
47 | CCNC(=O)N1C[C@@H](NC(C)=O)[C@H](c2ccc(C)o2)C1 | -5.007
48 | CCc1oc(C(=O)N2CCC(N(CC)C(C)=O)C2)cc1CN(CC)CC (stereo unspecified) | 93.17
49 | CCCc1ccc(C(C)Nc2ncnc3c2CCNC3)cc1 (stereo unspecified) | -93.4
50 | Cc1occc1C(=O)N1CCC(C(O)c2ccc(Cl)cc2)CC1 (stereo unspecified) | -7.182
51 | CCc1nc(CN(C)C2CCN(CCOc3ccccc3)C2)no1 (stereo unspecified) | 109.8
52 | Cc1noc(C(C)Nc2ccc(N3CCOCC3)cc2C)n1 (stereo unspecified) | 200.3

Row | Structure (SMILES) | Percent Effect [%]
53 | O=C1CCCN1Cc1ncn2c1CN(C(=O)NC1CCCC1)CCC2 | 86.82
54 | Cc1cccc(O[C@H]2COCCN(Cc3sc(C)nc3C)C2)n1 | 12.2
55 | COc1cccc(-c2nc(CNC(C)Cn3cccn3)cs2)c1 (stereo unspecified) | 12.67
56 | O=C(CN1CCCCCC1)N1CCc2nnc(C3CCCNC3)n2CC1 (stereo unspecified) | 109
57 | COc1ccc2c(O)c(NC(=O)NCC3CC3)cnc2c1 | -18.39
58 | Cc1cc(CC(=O)N(C)Cc2cccc(OC(C)C)c2)n[nH]1 | 0.9226
59 | O=C(O)C(F)(F)F.O=C(c1ccco1)N1CCCC2(CN(Cc3ccsc3)CCO2)C1 (stereo unspecified) | 0.02281
60 | O=C(NCCn1ccc(-c2ccccn2)n1)c1ccncc1 | -7.154
61 | O=C(c1ccccn1)N1CCCC(c2nccn2CC2CCC2)C1 (stereo unspecified) | 7.496
62 | Cc1cnn(CC2CCCN2C(=O)c2ccc3[nH]nnc3c2)c1 (stereo unspecified) | 0.8571
63 | O=C(Cn1cc(I)cn1)N1CCCC1 | 17.91
64 | CC(=O)NCCNc1nc(-c2ccccn2)nc2c1c(C)nn2C | -13.51
65 | CC(C)c1nc(CC(=O)Nc2nc(CN3CCCCCC3)cs2)cs1 | 13.84
66 | O=C(Cn1ccc2ccc(Cl)cc21)/N=c1\[nH]nc(C2CCCO2)s1 (stereo unspecified) | 134.6
67 | O=C1COc2c(cccc2C(=O)N2CCCCC2Cn2cccn2)N1 (stereo unspecified) | -1.784
68 | Cc1nc2[nH]cnc(NCCN3CCCC3)c-2n1 | 101.2
69 | Clc1cccc2c1CCN(Cc1nc(CC3CC3)no1)C2 | -15.7
70 | CSc1nccn1-c1cccc(C(=O)NCCCN2CCOCC2)c1 | 1.615
71 | Cc1cc(C2CCCN(C(=O)COc3ccccc3F)C2)n[nH]1 (stereo unspecified) | -9.054
72 | CNC(=O)[C@H]1C[C@@H]2CN(S(=O)(=O)c3cccc(F)c3)C[C@@H]2N1C.O=C(O)C(F)(F)F | -6.312
73 | OCC1(CC2CC2)CCCN(Cc2ccc(C(F)(F)F)nc2)C1 (stereo unspecified) | -8.11
74 | COc1ccc(CNC(C)c2cccc(Cl)c2)c(OC)c1OC (stereo unspecified) | 0.8374
75 | CC(C)OC(=O)CCNC(=O)Nc1cccc2ncccc12 | -2.669
76 | Cc1ccc(-c2ncc(C(=O)N3CCCC(CCN)C3)c(O)n2)cc1 (stereo unspecified) | 0.928
77 | CC1CN(C(=O)c2ccn(-c3cccc(Cl)c3)n2)CCO1 (stereo unspecified) | 3.639
78 | CC(C)OCCN1CCC(Nc2nccnc2C#N)CC1 | 120.8

Row | Structure (SMILES) | Percent Effect [%]
79 | CSCCC(=O)N1CCN(CC(C)(C)O)CC1 | -39.31
80 | COC(=O)C1CCN(C(=O)c2ccc(NS(C)(=O)=O)c(C)c2)CC1 | -4.777
81 | COC(=O)CNC(=O)C1(N(C)Cc2ccccc2)Cc2ccccc2C1 | -5.057
82 | CCCNC(=O)COc1cc(C)c2c(C)nn(-c3ccccc3)c2n1 | 102.4
83 | c1nc(NCC2(N3CCOCC3)CCSC2)c2sccc2n1 (stereo unspecified) | -18.02
84 | CCOc1cccc(C(=O)N2CCN(c3nccc(OC)n3)CC2)c1 | -0.7298
85 | CN1CC(C(=O)NCc2cccnc2OCc2ccccc2)CC1=O (stereo unspecified) | 10.22
86 | CN(C)C(=O)COCC1CN(Cc2ccoc2)Cc2ncn(C)c21.O=C(O)C(F)(F)F.O=C(O)C(F)(F)F (stereo unspecified) | 111.6
87 | COCC(=O)N1CCC2(CC1)NC(=O)c1ccccc12.Cl | -6.733
88 | COc1ccccc1CC1CCCN(CC(N)=O)C1 (stereo unspecified) | -5.386
89 | O=C(CCc1ccc(F)cc1)NCc1ccnc(NC2CC2)c1 | -8.812
90 | CCOc1ccc(Cl)c(C(=O)N2CCN(C(=O)c3ccoc3C)CC2)n1 | -0.3279
91 | COCC(=O)N1CCC(Nc2ccnc3ccc(Cl)cc23)CC1 | -6.533
92 | CC1CCCN(C(=O)CNC(=O)c2ccoc2)C1 (stereo unspecified) | 104.6
93 | CS(=O)(=O)N1CCCCCC1C1CCN(Cc2nc(C3CC3)no2)CC1 (stereo unspecified) | -7.435
94 | Cc1noc(-c2c[nH]nc2C2CCCN2C(=O)c2ccccc2)c1C (stereo unspecified) | 143.3
95 | O=C(c1nccc2ccccc12)N1CCCCC1Cn1cccn1 (stereo unspecified) | 116.9
96 | CN(C)C1CCCN(C(=O)NCCNC(=O)C2CCCC2)C1 (stereo unspecified) | 2.147
97 | Cc1ccsc1CN(C)Cc1nc2c(cnn2C)c(=O)[nH]1 | 5.162
98 | O[C@H]1CC[C@@H](Cc2cc(-c3ccccn3)on2)O[C@@H]1CNCC1CC1 | 8.949
99 | O=C1CO[C@@H]2CN(S(=O)(=O)c3ccccc3)C[C@H]2N1CC1CC1 | -2.601
100 | CC(C)c1nc(CN2CCN(CC3CCCO3)CC2)cs1 (stereo unspecified) | 2.342
101 | O=C(Nc1ccccc1)NC1CCN(C2CCOC2)CC1 (stereo unspecified) | -12.98
